Source: the supplement of paper PMC11732987, “Enantioselective OTUD7B fragment discovery through chemoproteomics screening and high-throughput optimisation” (Communications Chemistry, 2025)

Assays:
Test in all cases: log2 ratio of Biotin-Ahx-Ub-VS probe labelling (fragment/DMSO); higher = less target engagement (more negative = stronger competition), active = hit call of the paper (q ≤ 0.05, log2 ratio ≤ -1)
Conditions in all cases: compound concentration: 200 uM; treatment time: 3 h
[1] = biological target: T1, USP42 (UniProt Q9H9J4)
T1 sequence (whole entry): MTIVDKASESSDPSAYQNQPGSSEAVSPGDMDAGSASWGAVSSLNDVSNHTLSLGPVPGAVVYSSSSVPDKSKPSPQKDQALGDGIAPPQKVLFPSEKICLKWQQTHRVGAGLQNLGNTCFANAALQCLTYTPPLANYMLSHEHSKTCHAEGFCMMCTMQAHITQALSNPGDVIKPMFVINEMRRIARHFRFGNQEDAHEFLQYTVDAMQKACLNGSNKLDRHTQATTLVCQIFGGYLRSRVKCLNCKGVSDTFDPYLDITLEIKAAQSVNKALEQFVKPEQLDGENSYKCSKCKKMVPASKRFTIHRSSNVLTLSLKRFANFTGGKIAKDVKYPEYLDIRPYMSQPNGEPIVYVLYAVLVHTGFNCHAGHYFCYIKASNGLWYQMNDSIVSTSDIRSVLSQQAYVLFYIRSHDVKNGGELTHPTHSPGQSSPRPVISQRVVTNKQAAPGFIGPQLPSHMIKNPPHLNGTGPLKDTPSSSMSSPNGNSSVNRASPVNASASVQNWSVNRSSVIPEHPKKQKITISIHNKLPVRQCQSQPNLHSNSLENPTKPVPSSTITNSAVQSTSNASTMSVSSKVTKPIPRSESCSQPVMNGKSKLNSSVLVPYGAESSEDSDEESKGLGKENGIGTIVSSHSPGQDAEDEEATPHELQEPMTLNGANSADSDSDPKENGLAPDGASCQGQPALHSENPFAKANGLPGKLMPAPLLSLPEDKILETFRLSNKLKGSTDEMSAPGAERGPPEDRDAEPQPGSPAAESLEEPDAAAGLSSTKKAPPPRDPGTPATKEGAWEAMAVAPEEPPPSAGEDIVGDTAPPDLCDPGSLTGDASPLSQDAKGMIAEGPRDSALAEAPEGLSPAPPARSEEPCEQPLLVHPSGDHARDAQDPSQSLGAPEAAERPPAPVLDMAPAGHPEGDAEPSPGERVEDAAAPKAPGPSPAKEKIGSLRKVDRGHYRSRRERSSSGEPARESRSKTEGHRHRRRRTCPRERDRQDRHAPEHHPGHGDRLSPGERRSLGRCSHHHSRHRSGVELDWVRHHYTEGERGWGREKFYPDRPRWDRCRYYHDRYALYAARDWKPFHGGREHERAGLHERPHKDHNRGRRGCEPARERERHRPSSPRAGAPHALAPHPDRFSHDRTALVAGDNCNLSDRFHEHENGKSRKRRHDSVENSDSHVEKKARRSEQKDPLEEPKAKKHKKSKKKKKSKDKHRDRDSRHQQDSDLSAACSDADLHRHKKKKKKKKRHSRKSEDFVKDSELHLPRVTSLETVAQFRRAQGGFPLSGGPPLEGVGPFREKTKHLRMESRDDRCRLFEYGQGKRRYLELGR
Procedure, shortened: (§1)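 HEK293T lysate (495 µg per sample, in Tris/CHAPS/IGEPAL buffer with protease inhibitors) was exposed in triplicate for 3 h to fragment at 200 µM or to vehicle, then to Biotin-Ahx-Ub-VS at 0.5 µM final for 1 h. Labelled DUBs were enriched on NeutrAvidin, digested with LysC and trypsin, and analysed by diaPASEF LC-MS/MS. Spectronaut label-free quantities were normalised to the global median, and values are average log2 ratios of fragment over vehicle from an unpaired t-test. Only proteins with ≥2 unique peptides were used.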

[2] = biological target: USP46 (UniProt P62068)
Procedure, shortened: as §1

[3] = biological target: T2, USP47 (UniProt Q96K76)
T2 sequence (whole entry): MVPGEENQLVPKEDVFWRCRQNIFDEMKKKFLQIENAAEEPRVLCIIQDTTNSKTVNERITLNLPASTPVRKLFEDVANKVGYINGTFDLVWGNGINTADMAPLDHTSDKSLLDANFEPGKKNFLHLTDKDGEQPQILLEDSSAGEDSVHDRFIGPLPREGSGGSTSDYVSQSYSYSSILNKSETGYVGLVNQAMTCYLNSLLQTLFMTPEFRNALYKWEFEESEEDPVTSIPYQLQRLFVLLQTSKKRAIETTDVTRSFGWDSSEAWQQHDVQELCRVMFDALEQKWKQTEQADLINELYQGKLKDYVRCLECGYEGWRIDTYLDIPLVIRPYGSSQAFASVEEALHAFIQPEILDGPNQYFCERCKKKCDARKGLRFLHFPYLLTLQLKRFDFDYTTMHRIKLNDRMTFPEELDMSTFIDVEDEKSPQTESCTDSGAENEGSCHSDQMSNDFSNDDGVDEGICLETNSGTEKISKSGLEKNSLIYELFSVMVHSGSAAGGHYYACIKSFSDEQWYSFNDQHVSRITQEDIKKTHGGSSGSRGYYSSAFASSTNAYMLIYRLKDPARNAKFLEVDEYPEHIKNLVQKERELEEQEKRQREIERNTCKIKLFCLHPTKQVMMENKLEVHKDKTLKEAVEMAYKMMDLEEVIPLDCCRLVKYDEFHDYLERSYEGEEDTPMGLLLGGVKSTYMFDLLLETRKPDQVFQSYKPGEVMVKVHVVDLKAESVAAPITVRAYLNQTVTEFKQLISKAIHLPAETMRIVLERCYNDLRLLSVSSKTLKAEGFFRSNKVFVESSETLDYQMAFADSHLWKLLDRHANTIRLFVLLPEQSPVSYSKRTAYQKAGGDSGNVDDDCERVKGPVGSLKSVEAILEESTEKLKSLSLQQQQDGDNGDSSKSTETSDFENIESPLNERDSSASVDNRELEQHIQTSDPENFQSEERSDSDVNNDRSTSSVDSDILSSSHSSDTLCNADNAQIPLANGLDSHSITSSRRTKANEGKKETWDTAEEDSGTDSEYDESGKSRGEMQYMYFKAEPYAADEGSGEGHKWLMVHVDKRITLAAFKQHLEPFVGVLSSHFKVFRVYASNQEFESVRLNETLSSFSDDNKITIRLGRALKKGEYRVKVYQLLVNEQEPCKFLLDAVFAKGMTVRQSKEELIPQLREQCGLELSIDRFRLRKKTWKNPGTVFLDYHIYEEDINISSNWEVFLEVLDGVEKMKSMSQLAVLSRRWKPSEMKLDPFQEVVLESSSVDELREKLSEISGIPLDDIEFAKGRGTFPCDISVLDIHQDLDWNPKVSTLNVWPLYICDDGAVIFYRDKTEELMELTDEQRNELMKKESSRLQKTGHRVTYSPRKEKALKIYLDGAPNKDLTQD
Procedure, shortened: as §1

[4] = biological target: T3, USP48 (UniProt Q86UV5)
T3 sequence (whole entry): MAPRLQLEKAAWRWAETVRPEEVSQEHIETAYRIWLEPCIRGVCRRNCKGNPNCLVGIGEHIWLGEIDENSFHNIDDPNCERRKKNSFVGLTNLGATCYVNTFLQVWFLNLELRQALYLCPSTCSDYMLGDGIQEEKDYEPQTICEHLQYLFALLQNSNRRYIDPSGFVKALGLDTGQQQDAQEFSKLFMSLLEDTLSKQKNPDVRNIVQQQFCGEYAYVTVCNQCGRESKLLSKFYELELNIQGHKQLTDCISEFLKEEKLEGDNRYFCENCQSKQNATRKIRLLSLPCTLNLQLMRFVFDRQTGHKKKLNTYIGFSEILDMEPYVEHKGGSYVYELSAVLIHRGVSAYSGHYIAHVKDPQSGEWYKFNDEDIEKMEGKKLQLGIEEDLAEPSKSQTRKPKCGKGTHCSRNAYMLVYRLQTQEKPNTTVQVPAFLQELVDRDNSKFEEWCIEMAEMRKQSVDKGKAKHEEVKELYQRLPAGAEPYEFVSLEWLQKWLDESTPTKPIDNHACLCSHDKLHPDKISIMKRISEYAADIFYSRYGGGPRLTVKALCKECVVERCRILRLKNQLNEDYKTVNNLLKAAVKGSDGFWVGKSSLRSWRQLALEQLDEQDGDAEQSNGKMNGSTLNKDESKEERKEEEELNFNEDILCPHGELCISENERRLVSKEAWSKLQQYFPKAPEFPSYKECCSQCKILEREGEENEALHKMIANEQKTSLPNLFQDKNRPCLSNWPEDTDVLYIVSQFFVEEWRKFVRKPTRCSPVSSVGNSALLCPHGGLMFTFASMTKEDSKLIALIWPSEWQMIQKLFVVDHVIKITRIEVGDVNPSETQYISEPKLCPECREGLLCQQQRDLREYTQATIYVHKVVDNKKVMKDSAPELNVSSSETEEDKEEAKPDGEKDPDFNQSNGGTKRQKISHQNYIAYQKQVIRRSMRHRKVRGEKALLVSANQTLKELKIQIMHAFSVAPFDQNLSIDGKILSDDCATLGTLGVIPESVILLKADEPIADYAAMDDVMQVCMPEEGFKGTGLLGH
Procedure, shortened: as §1

[5] = biological target: T4, USP5 (UniProt P45974)
T4 sequence (whole entry): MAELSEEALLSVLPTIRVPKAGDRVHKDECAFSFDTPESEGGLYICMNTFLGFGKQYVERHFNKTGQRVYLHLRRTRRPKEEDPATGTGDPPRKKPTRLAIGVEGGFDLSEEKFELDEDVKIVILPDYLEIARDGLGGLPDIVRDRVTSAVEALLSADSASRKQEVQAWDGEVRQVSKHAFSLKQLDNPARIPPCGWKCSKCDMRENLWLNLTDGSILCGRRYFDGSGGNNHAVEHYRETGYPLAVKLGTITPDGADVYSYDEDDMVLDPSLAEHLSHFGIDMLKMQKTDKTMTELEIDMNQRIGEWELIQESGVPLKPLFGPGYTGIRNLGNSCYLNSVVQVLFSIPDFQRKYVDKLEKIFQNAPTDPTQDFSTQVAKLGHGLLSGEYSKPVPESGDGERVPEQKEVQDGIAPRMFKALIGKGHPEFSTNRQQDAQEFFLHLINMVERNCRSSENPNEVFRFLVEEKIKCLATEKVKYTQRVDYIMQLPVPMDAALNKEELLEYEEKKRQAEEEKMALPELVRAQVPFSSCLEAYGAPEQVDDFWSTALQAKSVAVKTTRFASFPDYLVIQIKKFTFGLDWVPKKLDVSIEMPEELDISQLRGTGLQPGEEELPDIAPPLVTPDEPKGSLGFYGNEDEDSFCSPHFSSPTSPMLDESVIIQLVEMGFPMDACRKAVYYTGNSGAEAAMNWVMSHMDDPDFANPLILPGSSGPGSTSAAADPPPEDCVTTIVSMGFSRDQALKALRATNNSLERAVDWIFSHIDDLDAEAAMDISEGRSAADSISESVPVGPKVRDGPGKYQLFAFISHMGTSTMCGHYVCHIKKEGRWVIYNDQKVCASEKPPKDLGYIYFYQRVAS
Procedure, shortened: as §1

[6] = biological target: USP54 (UniProt Q70EL1)
Procedure, shortened: as §1

[7] = biological target: USP7 (UniProt Q93009)
Procedure, shortened: as §1

[8] = biological target: T5, USP8 (UniProt P40818)
T5 sequence (whole entry): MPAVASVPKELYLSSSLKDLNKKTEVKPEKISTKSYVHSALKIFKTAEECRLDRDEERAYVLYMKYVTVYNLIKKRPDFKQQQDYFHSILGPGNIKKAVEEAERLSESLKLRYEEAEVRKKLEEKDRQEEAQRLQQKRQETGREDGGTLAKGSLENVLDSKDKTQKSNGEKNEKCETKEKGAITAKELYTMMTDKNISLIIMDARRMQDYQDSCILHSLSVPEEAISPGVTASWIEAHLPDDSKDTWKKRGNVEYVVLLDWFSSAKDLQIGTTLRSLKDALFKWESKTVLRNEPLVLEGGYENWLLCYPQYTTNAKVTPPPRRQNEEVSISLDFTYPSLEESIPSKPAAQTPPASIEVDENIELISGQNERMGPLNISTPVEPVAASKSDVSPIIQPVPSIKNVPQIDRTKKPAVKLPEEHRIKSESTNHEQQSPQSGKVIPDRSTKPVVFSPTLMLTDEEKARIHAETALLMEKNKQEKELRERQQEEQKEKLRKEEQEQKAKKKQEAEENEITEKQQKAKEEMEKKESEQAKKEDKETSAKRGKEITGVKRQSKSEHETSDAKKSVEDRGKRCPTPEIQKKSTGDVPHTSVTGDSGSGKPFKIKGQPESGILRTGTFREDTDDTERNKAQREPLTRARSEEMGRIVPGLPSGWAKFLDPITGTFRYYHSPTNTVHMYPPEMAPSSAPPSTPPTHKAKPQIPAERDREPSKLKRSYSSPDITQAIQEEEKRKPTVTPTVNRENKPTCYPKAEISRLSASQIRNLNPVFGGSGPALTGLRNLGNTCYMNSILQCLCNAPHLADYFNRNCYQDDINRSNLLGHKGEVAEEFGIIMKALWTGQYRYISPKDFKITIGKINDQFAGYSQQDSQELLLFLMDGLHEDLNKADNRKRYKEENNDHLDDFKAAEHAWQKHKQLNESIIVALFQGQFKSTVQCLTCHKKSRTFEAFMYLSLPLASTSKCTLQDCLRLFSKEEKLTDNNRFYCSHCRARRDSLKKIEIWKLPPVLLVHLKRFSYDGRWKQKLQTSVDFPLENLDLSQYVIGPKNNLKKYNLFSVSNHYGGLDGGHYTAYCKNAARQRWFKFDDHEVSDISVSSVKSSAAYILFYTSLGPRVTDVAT
Procedure, shortened: as §1

Measured: log2 ratio of Biotin-Ahx-Ub-VS probe labelling

Chain of USP7 (Q93009 whole entry, looked up): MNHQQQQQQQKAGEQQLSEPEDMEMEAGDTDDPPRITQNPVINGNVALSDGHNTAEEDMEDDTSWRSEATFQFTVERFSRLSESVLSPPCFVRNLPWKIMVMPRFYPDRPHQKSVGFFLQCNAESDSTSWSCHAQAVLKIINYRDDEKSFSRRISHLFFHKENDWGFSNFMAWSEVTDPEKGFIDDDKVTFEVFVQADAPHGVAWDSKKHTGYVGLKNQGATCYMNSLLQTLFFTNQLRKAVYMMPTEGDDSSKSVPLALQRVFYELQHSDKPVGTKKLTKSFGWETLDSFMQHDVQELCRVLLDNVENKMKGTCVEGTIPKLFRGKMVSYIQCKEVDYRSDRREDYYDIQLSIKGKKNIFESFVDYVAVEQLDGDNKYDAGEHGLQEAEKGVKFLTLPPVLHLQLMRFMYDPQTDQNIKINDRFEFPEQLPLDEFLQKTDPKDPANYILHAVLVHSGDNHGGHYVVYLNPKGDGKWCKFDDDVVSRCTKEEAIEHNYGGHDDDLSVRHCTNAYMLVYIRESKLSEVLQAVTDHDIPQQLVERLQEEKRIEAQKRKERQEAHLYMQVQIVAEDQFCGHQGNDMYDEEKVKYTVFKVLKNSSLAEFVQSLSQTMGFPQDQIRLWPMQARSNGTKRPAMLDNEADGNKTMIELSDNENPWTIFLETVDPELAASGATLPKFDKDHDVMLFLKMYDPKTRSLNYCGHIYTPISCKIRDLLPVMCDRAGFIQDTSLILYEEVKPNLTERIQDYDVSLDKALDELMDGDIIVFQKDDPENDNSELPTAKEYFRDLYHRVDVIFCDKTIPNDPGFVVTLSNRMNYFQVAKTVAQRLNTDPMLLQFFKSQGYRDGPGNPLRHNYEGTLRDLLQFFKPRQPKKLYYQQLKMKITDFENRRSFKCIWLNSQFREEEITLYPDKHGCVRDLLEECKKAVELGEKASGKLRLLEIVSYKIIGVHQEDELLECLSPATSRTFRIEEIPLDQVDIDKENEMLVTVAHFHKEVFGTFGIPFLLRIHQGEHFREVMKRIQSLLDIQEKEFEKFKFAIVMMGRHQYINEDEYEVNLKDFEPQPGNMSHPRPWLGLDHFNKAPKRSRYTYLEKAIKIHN
Chain of USP46 (P62068 whole entry): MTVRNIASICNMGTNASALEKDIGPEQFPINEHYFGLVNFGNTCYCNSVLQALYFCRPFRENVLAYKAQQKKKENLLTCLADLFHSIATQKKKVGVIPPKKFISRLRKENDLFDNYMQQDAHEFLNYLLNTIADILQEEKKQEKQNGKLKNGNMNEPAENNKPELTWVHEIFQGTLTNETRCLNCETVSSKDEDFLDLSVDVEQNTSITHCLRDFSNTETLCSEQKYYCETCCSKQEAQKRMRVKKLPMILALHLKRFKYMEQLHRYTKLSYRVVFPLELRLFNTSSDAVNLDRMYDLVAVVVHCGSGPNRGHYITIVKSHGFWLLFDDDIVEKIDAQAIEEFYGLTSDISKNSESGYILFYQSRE
Chain of USP54 (Q70EL1 whole entry): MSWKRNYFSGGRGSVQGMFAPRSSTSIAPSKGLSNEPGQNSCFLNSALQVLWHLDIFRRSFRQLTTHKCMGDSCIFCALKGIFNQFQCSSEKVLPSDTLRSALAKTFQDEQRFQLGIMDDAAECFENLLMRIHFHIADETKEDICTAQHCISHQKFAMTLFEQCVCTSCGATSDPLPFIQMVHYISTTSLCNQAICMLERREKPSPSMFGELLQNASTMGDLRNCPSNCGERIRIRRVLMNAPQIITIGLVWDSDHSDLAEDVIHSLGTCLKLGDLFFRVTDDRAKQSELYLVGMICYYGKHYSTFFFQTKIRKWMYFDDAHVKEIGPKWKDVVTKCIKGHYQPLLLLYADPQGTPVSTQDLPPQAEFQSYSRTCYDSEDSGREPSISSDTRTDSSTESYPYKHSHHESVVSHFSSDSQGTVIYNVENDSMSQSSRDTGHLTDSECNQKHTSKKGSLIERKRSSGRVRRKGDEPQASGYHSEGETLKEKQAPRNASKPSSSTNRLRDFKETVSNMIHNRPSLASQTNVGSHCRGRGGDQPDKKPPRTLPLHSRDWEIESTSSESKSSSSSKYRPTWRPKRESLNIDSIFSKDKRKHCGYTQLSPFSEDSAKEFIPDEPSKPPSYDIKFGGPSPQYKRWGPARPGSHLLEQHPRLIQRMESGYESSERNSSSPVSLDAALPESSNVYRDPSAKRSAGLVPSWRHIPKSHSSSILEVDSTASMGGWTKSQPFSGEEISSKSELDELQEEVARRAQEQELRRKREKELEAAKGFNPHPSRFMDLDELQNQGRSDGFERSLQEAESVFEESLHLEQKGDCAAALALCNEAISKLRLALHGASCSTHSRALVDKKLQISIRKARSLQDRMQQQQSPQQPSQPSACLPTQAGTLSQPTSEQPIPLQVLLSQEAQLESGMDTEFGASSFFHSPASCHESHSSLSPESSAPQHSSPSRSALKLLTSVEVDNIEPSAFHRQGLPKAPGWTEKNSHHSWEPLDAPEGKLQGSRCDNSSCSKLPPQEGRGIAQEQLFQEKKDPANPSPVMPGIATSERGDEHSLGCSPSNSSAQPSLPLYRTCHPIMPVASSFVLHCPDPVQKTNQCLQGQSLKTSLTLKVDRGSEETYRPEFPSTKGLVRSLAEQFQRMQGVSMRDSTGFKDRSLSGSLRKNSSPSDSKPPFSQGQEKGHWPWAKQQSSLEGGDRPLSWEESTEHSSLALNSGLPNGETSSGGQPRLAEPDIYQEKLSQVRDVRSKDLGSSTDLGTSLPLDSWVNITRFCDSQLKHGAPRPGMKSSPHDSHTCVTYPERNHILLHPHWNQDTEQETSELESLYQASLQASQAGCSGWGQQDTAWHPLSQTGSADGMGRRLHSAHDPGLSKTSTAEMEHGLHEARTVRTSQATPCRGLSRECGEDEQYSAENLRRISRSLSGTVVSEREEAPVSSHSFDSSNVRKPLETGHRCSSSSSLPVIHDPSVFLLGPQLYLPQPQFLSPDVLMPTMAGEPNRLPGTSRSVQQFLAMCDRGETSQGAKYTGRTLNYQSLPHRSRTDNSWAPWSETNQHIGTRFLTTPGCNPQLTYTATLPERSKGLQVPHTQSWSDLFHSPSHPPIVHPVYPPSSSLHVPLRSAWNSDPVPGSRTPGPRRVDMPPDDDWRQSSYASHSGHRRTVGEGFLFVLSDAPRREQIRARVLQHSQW

O=C(CCl)NCc1ccc(N2CCOCC2)c(F)c1
inactive: [1] 0.396 | [2] 0.00295 | [3] 0.00631 | [4] 0.132 | [5] 0.372 | [6] 0.657 | [7] -0.046 | [8] 0.129
